This is part of a sample that, as a whole, favours compounds with a hit. Of some 83,000 tested, about 20% had one in any assay.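 Step 1: grow cells in 96-well plates. Step 2: add test compound at a single concentration. Step 3: incubate 48 h. Step 4: record percent growth.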 Calls of active or inactive are those of the source. Rule for the calls: active = growth percent below 10; inactive = the rest.
System: OVCAR-4 ovarian
Test: NCI-60 one-dose screen, 48 h (100 = growth as untreated, 0 = no growth, -100 = all killed)
Conditions: 10 µM unless noted

Row | SMILES | growth
1 | O=C(O)Cn1ccc2ccccc21 | 97.8% (inactive)
2 | Cc1ccc2nc(CN(CCN(Cc3nc4ccc(C)cc4[nH]3)Cc3nc4ccc(C)cc4[nH]3)Cc3nc4ccc(C)cc4[nH]3)[nH]c2c1 | -99.2% (active)
3 | COCCn1c(Nc2ccc(C(=O)NO)cc2)nc2ccccc21 | 72.2% (inactive)
4 | N#Cc1c(NN)n(C2OC(CO)C(O)C2O)c2ncnc(N)c12 (configuration not stated) | 14% (inactive)
5 | CCCCCNCCCCCNc1cc(OC)cc2cccnc12 | 37.1% (inactive)
6 | Cc1cc(O)ccc1C1=NN(c2ccc(S(N)(=O)=O)cc2)C(=O)CC1 | 59.2% (inactive)
7 | CC(=O)OC1Oc2cc(C)c(C)cc2-c2oc(=O)c(-c3ccc(F)cc3)cc21 (configuration not stated) | 73.2% (inactive)
8 | CCCCCCCCCCCCCCCC1=NCC[N+]1(CCO)CCO | 61.4% (inactive)
9 | Nc1cc2nc3ccccc3oc-2cc1=O | 69.6% (inactive)
10 | CCOC(=O)C(=CNc1ccccc1Cl)C(=O)OCC | 91.7% (inactive)
11 | O=[N+]([O-])c1cc(F)c2cccnc2c1O | 102% (inactive)
12 | O=C1C=CC(=O)N1CO | 130% (inactive)
13 | COc1ccc(C2C=C(c3ccc(Cl)cc3)N=C3SC=CN32)cc1 (configuration not stated) | 97.4% (inactive)
14 | CCCCCc1c(C)[nH]c(/C=C2\N=C(c3ccc[nH]3)C=C2CC)c1C | -89.8% (active)
15 | COc1ccc(CCN2COc3c([C@@H](C)CCC=C(C)C)ccc(C)c3C2)cc1OC | 39.7% (inactive)
16 | Cc1nc([C@H]2CC[C@H]3[C@@H]4CCC5=CC(=O)CC[C@]5(C)[C@H]4CC[C@]23C)cs1 | 27.4% (inactive)
17 | CC(=O)OC1Oc2ccccc2-c2oc3nc(=N)n(C)c-3cc21 (configuration not stated) | 104% (inactive)
18 | Cn1c(=O)c2c3c(oc2c2ccccc21)C(=O)c1ccccc1C3=O | 4.38% (active)
19 | CN(CCO)c1ccc(N2Cc3ccccc3OC3=C2C(=O)c2c(O)ccc(O)c2C3=O)cn1 | -97.5% (active)

Row | SMILES | growth
20 | Fc1ccc(-c2nnc(N3CCOCC3)c3ccccc23)cc1 | 112% (inactive)
21 | CC(=O)[C@@]1(O)[C@H](C)C[C@H]2[C@@H]3C=C(C)C4=Cc5c(cnn5-c5ccccc5)C[C@]4(C)[C@H]3[C@@H](O)C[C@@]21C | 56.5% (inactive)
22 | N#Cc1c(N)n(C2OC(CO)C(O)C2O)c2ncnc(N)c12 (configuration not stated) | 0.621% (active)
23 | CCCCCCCCCCCCCCCCCC1=NC(C)(C)CN1C(C)(C)CO | 3.31% (active)
24 | CC(=O)OC1Oc2cc(C)c(C)cc2-c2oc(=O)c(-c3cc4ccccc4oc3=O)cc21 (configuration not stated) | 97.2% (inactive)
25 | SCc1ccc(CS)cc1 | 101% (inactive)
26 | CC1=C(C(=O)Nc2ccc(F)cc2)C(c2ccccc2)C2=C(CC(C)(C)CC2=O)N1 (configuration not stated) | 58.7% (inactive)
27 | O=C(C(=O)c1cccnc1)c1cccnc1 | 101% (inactive)
28 | Clc1ccc2c(c1)-n1cccc1C(c1ccc3ccccc3c1)=NC2 | 84.2% (inactive)
29 | F | 76.2% [6.87 mM] (inactive)
30 | COc1cccc(OCC(O)CN2CCN(c3ccccc3)CC2)c1 (configuration not stated) | 97.4% (inactive)
31 | CSCCC1NC(=O)C(C(C)=Nc2ccccc2)=C1O (configuration not stated) | 100% (inactive)
32 | CC(OC(=O)Nc1cccc(Cl)c1)C(=O)O (configuration not stated) | 98.6% (inactive)
33 | C1=C\CCCCN2CC[C@H]3[C@H](CCCC/C=C\CCCN4C[C@@H](CCCCC/1)C[C@@H]3C4)C2 | 74.2% (inactive)
34 | CCOc1c(C#N)c2c(N)ncnc2n1C1OC(CO)C(O)C1O (configuration not stated) | 56.1% (inactive)
35 | COc1cc(/C=C/c2ccc3c(Br)cc(Br)c(O)c3n2)ccc1O | 17.4% (inactive)
36 | Cc1ccc(O)c(Cc2ccccc2)c1 | 108% (inactive)
37 | c1ccc2c(c1)cnc1ccccc12 | 96.3% (inactive)
38 | O=C(Nc1ccc(Oc2ccc(NC(=O)Nc3ccccc3Cl)cc2)cc1)Nc1ccccc1Cl | 29.7% (inactive)

System: SK-OV-3 ovarian
Test: as above
Conditions: 10 µM unless noted

Row | SMILES | growth
39 | O=C(O)Cn1ccc2ccccc21 | 134% (inactive)
40 | Cc1ccc2nc(CN(CCN(Cc3nc4ccc(C)cc4[nH]3)Cc3nc4ccc(C)cc4[nH]3)Cc3nc4ccc(C)cc4[nH]3)[nH]c2c1 | -94.6% (active)
41 | CO[C@@]12[C@@H]3NC3CN1C1=C(C(=O)C(N)=C(C)C1=O)[C@@H]2COC(N)=O (some centres not stated) | 5.63% (active)
42 | COCCn1c(Nc2ccc(C(=O)NO)cc2)nc2ccccc21 | 49.2% (inactive)
43 | N#Cc1c(NN)n(C2OC(CO)C(O)C2O)c2ncnc(N)c12 (configuration not stated) | 2.07% (active)
44 | CCCCCNCCCCCNc1cc(OC)cc2cccnc12 | 91.2% (inactive)
45 | Cc1cc(O)ccc1C1=NN(c2ccc(S(N)(=O)=O)cc2)C(=O)CC1 | 64.9% (inactive)
46 | CC(=O)OC1Oc2cc(C)c(C)cc2-c2oc(=O)c(-c3ccc(F)cc3)cc21 (configuration not stated) | 79.1% (inactive)
47 | CCCCCCCCCCCCCCCC1=NCC[N+]1(CCO)CCO | 95.1% (inactive)
48 | Nc1cc2nc3ccccc3oc-2cc1=O | 92.4% (inactive)
49 | CCOC(=O)C(=CNc1ccccc1Cl)C(=O)OCC | 113% (inactive)
50 | O=[N+]([O-])c1cc(F)c2cccnc2c1O | 97.4% (inactive)
51 | O=C1C=CC(=O)N1CO | 116% (inactive)
52 | COc1ccc(C2C=C(c3ccc(Cl)cc3)N=C3SC=CN32)cc1 (configuration not stated) | 111% (inactive)
53 | CCCCCc1c(C)[nH]c(/C=C2\N=C(c3ccc[nH]3)C=C2CC)c1C | -95.5% (active)
54 | COc1ccc(CCN2COc3c([C@@H](C)CCC=C(C)C)ccc(C)c3C2)cc1OC | 82.6% (inactive)
55 | Cc1nc([C@H]2CC[C@H]3[C@@H]4CCC5=CC(=O)CC[C@]5(C)[C@H]4CC[C@]23C)cs1 | 85.3% (inactive)
56 | CC(=O)OC1Oc2ccccc2-c2oc3nc(=N)n(C)c-3cc21 (configuration not stated) | 104% (inactive)
57 | Cn1c(=O)c2c3c(oc2c2ccccc21)C(=O)c1ccccc1C3=O | 93.6% (inactive)
58 | CN(CCO)c1ccc(N2Cc3ccccc3OC3=C2C(=O)c2c(O)ccc(O)c2C3=O)cn1 | -3.73% (active)

Row | SMILES | growth
59 | Fc1ccc(-c2nnc(N3CCOCC3)c3ccccc23)cc1 | 109% (inactive)
60 | CC(=O)[C@@]1(O)[C@H](C)C[C@H]2[C@@H]3C=C(C)C4=Cc5c(cnn5-c5ccccc5)C[C@]4(C)[C@H]3[C@@H](O)C[C@@]21C | 38.7% (inactive)
61 | N#Cc1c(N)n(C2OC(CO)C(O)C2O)c2ncnc(N)c12 (configuration not stated) | -0.358% (active)
62 | CCCCCCCCCCCCCCCCCC1=NC(C)(C)CN1C(C)(C)CO | -40% (active)
63 | CC(=O)OC1Oc2cc(C)c(C)cc2-c2oc(=O)c(-c3cc4ccccc4oc3=O)cc21 (configuration not stated) | 89.4% (inactive)
64 | SCc1ccc(CS)cc1 | 104% (inactive)
65 | CC1=C(C(=O)Nc2ccc(F)cc2)C(c2ccccc2)C2=C(CC(C)(C)CC2=O)N1 (configuration not stated) | 97.2% (inactive)
66 | O=C(C(=O)c1cccnc1)c1cccnc1 | 136% (inactive)
67 | Clc1ccc2c(c1)-n1cccc1C(c1ccc3ccccc3c1)=NC2 | 94.5% (inactive)
68 | F | 8.2% [6.87 mM] (active)
69 | COc1cccc(OCC(O)CN2CCN(c3ccccc3)CC2)c1 (configuration not stated) | 106% (inactive)
70 | CSCCC1NC(=O)C(C(C)=Nc2ccccc2)=C1O (configuration not stated) | 101% (inactive)
71 | CC(OC(=O)Nc1cccc(Cl)c1)C(=O)O (configuration not stated) | 99.1% (inactive)
72 | C1=C\CCCCN2CC[C@H]3[C@H](CCCC/C=C\CCCN4C[C@@H](CCCCC/1)C[C@@H]3C4)C2 | 83.9% (inactive)
73 | CCOc1c(C#N)c2c(N)ncnc2n1C1OC(CO)C(O)C1O (configuration not stated) | 52.9% (inactive)
74 | COc1cc(/C=C/c2ccc3c(Br)cc(Br)c(O)c3n2)ccc1O | 58.2% (inactive)
75 | Cc1ccc(O)c(Cc2ccccc2)c1 | 110% (inactive)
76 | c1ccc2c(c1)cnc1ccccc12 | 96.1% (inactive)
77 | O=C(Nc1ccc(Oc2ccc(NC(=O)Nc3ccccc3Cl)cc2)cc1)Nc1ccccc1Cl | 76.5% (inactive)

Source: PubChem BioAssay (NCI)
